Reference: PubChem BioAssay AID1851 (National Center for Advancing Translational Sciences (NCATS), 2009)
“And” between values parts separate entries of the source, which are not always exact repeats. Identical values can stand only once. The whole screen tested about 16,000 compounds, of which about 4,000 (25%) were called active. Roughly 26% stayed inconclusive and do not appear here. The call rests on the fitted dose curve; in most records, active means well fitted curve in the direction sought with a large enough effect; inconclusive means small, poorly fitted or top-dose-only effect, or effect the other way; inactive means no such curve, though single readings can be large or run the other way. Not all results are given here. More than one record can exist for a structure, and the calls need not agree.

target: Cytochrome P450 2C9 (Homo sapiens) (UniProt P11712); experiment: Cytochrome panel assay with activity outcomes; settings: recombinant CYP, pro-luciferin dealkylation, luminescence, p450-cyp2c9; series mostly up to 57.1 µM; activity, negative = inhibition: at the top concentration
Sequence (P11712 whole entry, looked up): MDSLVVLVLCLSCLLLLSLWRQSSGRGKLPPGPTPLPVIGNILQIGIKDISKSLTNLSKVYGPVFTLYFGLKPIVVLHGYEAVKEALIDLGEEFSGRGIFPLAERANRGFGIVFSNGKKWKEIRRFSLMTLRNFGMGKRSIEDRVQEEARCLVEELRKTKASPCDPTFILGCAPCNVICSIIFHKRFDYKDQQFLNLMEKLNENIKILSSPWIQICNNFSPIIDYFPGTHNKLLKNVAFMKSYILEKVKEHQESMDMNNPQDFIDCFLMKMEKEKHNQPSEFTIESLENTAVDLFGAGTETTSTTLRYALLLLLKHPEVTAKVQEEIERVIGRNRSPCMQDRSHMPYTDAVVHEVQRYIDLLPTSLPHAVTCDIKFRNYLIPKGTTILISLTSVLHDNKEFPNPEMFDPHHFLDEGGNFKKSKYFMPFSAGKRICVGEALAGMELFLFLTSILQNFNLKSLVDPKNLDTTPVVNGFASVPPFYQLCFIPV
Procedure: The P450 gene superfamily is involved in the metabolism and clearance of xenobiotics. This assay used various human CYP P450 isozymes to measure the dealkylation of various pro-luciferin substrates to luciferin. The luciferin is then measured by luminescence after the addition of a luciferase detection reagent. Pro-luciferin substrate concentration in the assay was equal to its KM for its CYP P450 isozyme. Inhibitors and some substrates limit the production of luciferin, and decrease measured luminescence.
NCGC Assay Protocol Summary:
1, Reagent, 2 uL, Isozyme and Pro-Luciferin
2, Library compounds, 23 nl, 40 uM to 0.24 nM dilution series
3, Controls, 23 nl, Isozyme specific inhibitor
4, Reagent, 2 uL, NADPH regeneration solution
5, Incubation time, 60 min, Isozyme specific temperature
6, Reagent, 4ul, Detection reagent
7, Incubation time, 20 min, Isozyme specific temperature
8, Detection, 1 sec, ViewLux luminescent read
The luciferase-based P450-GloTM Screening Systems were obtained from Promega (Madison, WI) for CYP 1A2 (V9770), CYP 2C9 (V9790), CYP2 C19 (V9880), CYP 2D6 (V9890), and CYP 3A4 Luciferin-PPXE (V9910) and were adapted for 1,536-well microplates and an automated protocol. The control compounds furafylline for 1A2 (F124), sulfaphenazole for CYP 2C9 (S0758), ketoconazole for CYP 2C19 (K1003), quinidine for 2D6 (Q3625), and ketoconazole for 3A4 (K1003) were purchased from Sigma Aldrich (St. Louis, MO). Recombinant P450 enzymes were obtained from baculovirus constructs expressed in insect cells (BD/Gentest).
Medium-binding white solid Kalypsys plates used. Mixtures kept on ice. 1A2: 10 nM 1A2, 100 uM Luc-ME, 100 mM KPO4; 2C9: 10 nM 2C9, 100 uM Luc-H, 25 mM KPO4; 2C19: 5 nM 2C19, 10 uM Luc-H EGE, 50 mM KPO4; 2D6: 5 nM 2D6, 30 uM Luc-ME EGE, 100 mM KPO4; 3A4: 10 nM, 25 uM Luc-PPXE. All amounts are reflected in their final concentration, working concentration is 2x.
NADPH regeneration solution: 1.3 mM NADP+, 3.3 mM glucose-6-phosphate, 3.3 mM MgCl2, 0.4 U/mL glucose-6-phosphate dehydrogenase for all isozymes, 200 mM KPO4 for 3A4. Mixture prepared at RT but kept on ice during automated run.
RT incubation in auxilliary plate hotel for 1A2, 2D6, and 3A4; 37C for 2C9 and 2C19.
Keywords: P450, CYP1A2, CYP2C19, CYP2C9, CYP2D6, CYP3A4, Luciferase, MLSMR, MLSCN, NIH Roadmap, qHTS, NCGC
On the % scale 0 is the no-effect control and ±100 the full control effect.

SMILES	activity, negative = inhibition	AC50
CCN(CC)c1ccc2c(c1)OC(N)=C(C#N)C2c1cccnc1 (configuration not stated)	–	7.94 µM (active)
COC(=O)Cc1cc(=O)n2[nH]c(C)c(-c3ccccc3)c2n1	3.63% (inactive)	–
COc1ccc(CNc2ncncc2-c2cccc(NS(C)(=O)=O)c2)c(OC)c1	-18.5% [at 2.29 µM] (inactive)	–
O=C1/C(=C/c2ccccc2)[C@@H](NC2CCCCC2)c2ccccc21	–	3.98 µM (active)
CNc1cc(NS(=O)(=O)c2ccc(N)cc2)nc(NC)n1	–	2 µM (active)
Cc1c(/C=N/NC(=O)c2ccc3c(c2)OCO3)cnn1C	-16.9% (inactive)	–
CCCCNCCOCCSc1ccc(Cl)cc1	-16.8% (inactive)	–
Clc1ccc(CSc2ncnc3c2ncn3[C@@H]2CCCCO2)cc1	-17.8% [at 11.4 µM] (inactive)	–
NN(CC(=O)O)CC(=O)O	17.7% [at 11.4 µM] (inactive)	–
O=c1cnc2cnc(N3CCOCC3)nc2n1C1CC1	–	inactive
O=C(Cn1c(=O)n(Cc2ccco2)c(=O)c2c3c(sc21)CCCCC3)c1ccccc1	–	2.51 µM (active)
O=C(CCC(=O)OCc1ccc(C(=O)Oc2ccccc2)cc1)Nc1cccc2ccccc12	–	15.8 µM (active)
CCCNC(=O)OC[C@@H]1O[C@H](c2ccccc2)C=C[C@@H]1Oc1ccc(OC)cc1	-29.7% [at 11.4 µM] (inactive)	–
Cc1ccc(NC(=O)/C(=C/c2cccc([N+](=O)[O-])c2)NC(=O)C2CCCCC2)c(C)c1	-13.7% (inactive)	–
Cc1nnc(SCC(=O)N2CC(=O)Nc3ccccc32)n1Cc1ccccc1	-9.86% (inactive)	–
COc1cccc(Cn2c(=O)c(-c3ccccc3)nc3cnc(N4CCN(C)CC4)nc32)c1	-11.1% (inactive)	–
CCCCn1c(NCc2ccccc2NS(=O)(=O)c2ccc(C)cc2)nc2ccccc21	–	1.58 µM (active)
CCC(C)NS(=O)(=O)c1ccc(OCC(=O)NCC2CCCO2)cc1 (configuration not stated)	-20% (inactive)	–
COc1ccc2[nH]cc(CCNc3ccnc(-c4ccccc4C(F)(F)F)n3)c2c1	-28.2% [at 2.29 µM] (inactive)	–
COc1cccc(NC(=O)COC(=O)c2c3c(nc4ccccc24)CCC(C)C3)c1 (configuration not stated)	–	11.2 µM (active)
COC(=O)c1cc(Br)c(=O)n(CCc2ccc(O)cc2)c1	–	12.6 µM (active)
Cc1ccc(CSc2nnc(C(F)(F)F)n2Cc2ccc(F)cc2)cc1	–	4.47 µM (active)
COC(=O)c1ccccc1Oc1c(F)c(F)nc(N2CCOCC2)c1F	–	15.8 µM (active)
CCCN[C@@H](C)C(=O)Nc1c(C)csc1C(=O)OC	-10.3% [at 25.6 µM] (inactive)	–

SMILES	activity, negative = inhibition	AC50
O=C1SC(c2ccccc2)=C/C1=C\N1CCCCC1	–	11.2 µM (active)
C=CCSC1=Nc2sccc2C2=NC(=O)CN12	-5.09% (inactive)	–
O=C(N/N=C/c1cccc(OC2CSC2)c1)c1ccccc1O	-11.2% (inactive)	–
N=C1/C(=C\c2ccc(SCc3ccco3)o2)C(=O)N=C2SC=NN12	–	0.447 µM (active)
O=c1c2ccc([N+](=O)[O-])c3cccc(c32)c2nc3ccccc3n12	-7.5% (inactive)	–
CCOC(=O)c1cn(-c2nc(-c3ccc(Cl)cc3)cs2)c2c(F)c(N3CC(C)OC(C)C3)c(F)cc2c1=O (configuration not stated)	-40.2% (inactive)	–
COc1ccc(-n2c(=O)c(-c3ccc(F)cc3)nc3cncnc32)cc1	10.2% (inactive)	–
CCNc1ncc2ncc(=O)n(Cc3ccc(F)cc3)c2n1	–	20 µM (active)
O=C(O)c1ccc(Oc2nc3ccccc3s2)cc1	-27% [at 11.4 µM] (inactive)	–
O=C(Cc1ccc(-n2c(=O)[nH]c3ccccc3c2=O)cc1)N1CCN(c2cccc(Cl)c2)CC1	–	3.55 µM (active)
Cc1ccc(C)c(S(=O)(=O)NC(C)C(=O)Nc2ccc(-c3nc4ccccc4s3)cc2)c1 (configuration not stated)	9.42% (inactive)	–
CC(C)NC(=O)CC(=O)N/N=C/c1ccc(F)cc1	-8.73% (inactive)	–
Cc1sc(=NC(=O)c2ccco2)n(C)c1-c1ccccc1	–	1.12 µM (active)
COc1cccc([C@@H]2Oc3ccc(Br)cc3C(=O)[C@H]2O)c1	–	2.51 µM (active)
COc1ccc2c(c1)CCCC21NC(=O)N(CC(N)=O)C1=O (configuration not stated)	-6.71% (inactive)	–
CC(C)[C@@H](OCc1ccccc1)[C@H](C)/C=N\O[C@@H](C)c1cn([C@H](CO)Cc2ccccc2)nn1	-21.6% [at 11.4 µM] (inactive) and -25.5% [at 11.4 µM] (inactive)	–
CCCCCCCCCCCCCCCC(=O)C(F)(F)F	20.8% (inactive)	–
CCOC(=O)N/N=C1/C[C@@H](O)[C@@H](O)[C@@H]2[C@@H]3C(=O)N([C@@H](C)c4ccccc4)C(=O)[C@H]3CC[C@H]12	27.2% [at 11.4 µM] (inactive)	–
Nc1nc(SCC(=O)Nc2ccccc2Sc2ccc(Cl)cc2)n[nH]1	–	1 µM (active)
Cc1ccc(C(=O)NCCNC(=O)CN2CCOCC2)cc1	-18.5% (inactive)	–
COc1ccc(N2C(=O)CCC(C(=O)O)C2c2ccc(F)cc2)cc1 (configuration not stated)	-15.9% (inactive)	–
CC(C)N(CCC(=O)c1ccc2ccccc2c1)Cc1ccccc1	–	12.6 µM (active) and inactive
COc1ccc(OC)c2[nH]c(=O)c(CCNS(=O)(=O)c3ccc(C)cc3)cc12	–	3.55 µM (active)
